# TDP1 cell CPT: qHTS for Inhibitors of human tyrosyl-DNA phosphodiesterase 1 (TDP1): qHTS in cells in presence of CPT; chicken DT40 Tdp1-/-;hTDP1 cells + 20 nM CPT, ATP luminescence, 48 h; Potency, µM (series often up to 46.2 µM), without a hit: at the top dose activity change, negative = growth inhibition, actives largely listed as inhibitors; actives 12% (n = 420,000); AID 686979, 2013; further: nearly all actives have a fitted effect of over 55% in size
#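 Chicken DT40 Tdp1-/- cells complemented with human TDP1, 400 cells/well, exposed to compounds plus 20 nM camptothecin for at least 48 h at 37 C; viability read as ATP content by CellTiter-Glo luminescence.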
# RORgamma inh: qHTS for inhibitors of ROR gamma transcriptional activity | Nuclear receptor ROR-gamma (Mus musculus), P51450 | Drosophila S2 Gal4-RORgamma UAS-luciferase reporter, 20 h | Potency, µM (top dose mostly 53.6 µM), inactives show at the highest dose activity change, negative = inhibition, usual class: inhibitors | actives 5.4% (n = 310,000); further: nearly all actives have a fitted effect of over 60% in size
#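 A Gal4/UAS one-hybrid system in insect cells: metallothionein-promoter Gal4–ROR gamma fusion plus Photinus luciferase reporter. Copper sulfate 700 uM final, 20 hr ambient incubation, luminescent detection after 10 min with reagent.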
# 12-LOX inh: Primary qHTS assay for inhibitors of human arachidonate 12S-lipoxygenase (ALOX12): Round 2; Polyunsaturated fatty acid lipoxygenase ALOX12 (Homo sapiens), P18054; purified 12hLO, xylenol orange hydroperoxide absorbance; Potency, µM (titrated, usually from 108 µM), inactives show at the highest dose activity change, negative = inhibition, hits mostly inhibitors; actives 1.1% (n = 580,000); AID 1671190, 2021
# Target sequence (P18054 whole entry, looked up): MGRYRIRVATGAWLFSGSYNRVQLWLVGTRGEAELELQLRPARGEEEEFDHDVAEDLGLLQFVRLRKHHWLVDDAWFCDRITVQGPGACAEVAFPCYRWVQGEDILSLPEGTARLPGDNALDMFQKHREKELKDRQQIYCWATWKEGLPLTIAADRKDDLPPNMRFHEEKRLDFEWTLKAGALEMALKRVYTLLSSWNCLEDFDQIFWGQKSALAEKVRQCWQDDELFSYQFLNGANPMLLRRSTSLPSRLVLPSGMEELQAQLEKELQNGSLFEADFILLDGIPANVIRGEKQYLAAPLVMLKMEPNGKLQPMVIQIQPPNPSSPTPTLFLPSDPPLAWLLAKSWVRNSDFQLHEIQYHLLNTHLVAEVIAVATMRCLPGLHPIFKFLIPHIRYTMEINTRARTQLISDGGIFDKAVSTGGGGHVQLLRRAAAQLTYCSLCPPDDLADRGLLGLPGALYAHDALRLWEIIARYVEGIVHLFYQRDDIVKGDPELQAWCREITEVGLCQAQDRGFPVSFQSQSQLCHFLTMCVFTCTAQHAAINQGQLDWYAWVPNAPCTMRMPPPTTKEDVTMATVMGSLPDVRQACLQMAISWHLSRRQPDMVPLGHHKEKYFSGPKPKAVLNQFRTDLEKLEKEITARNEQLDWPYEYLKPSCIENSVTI
#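 Purified human 12hLO (150 nM final) in 25 mM Hepes, 0.01% Triton X-100, pH 7.0 was preincubated 15 min at room temperature with compound. Then 40 uM arachidonic acid was added, 30 min. Hydroperoxide was read by Fe-XO absorbance ratio 573/405 nm.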
# VP16 counter: VP16 counterscreen qHTS for inhibitors of ROR gamma transcriptional activity; Potency, µM (top dose mostly 53.6 µM), without a hit: at the top dose activity, negative = inhibition, usual class: inhibitors; Drosophila S2 Gal4-VP16 UAS-luciferase, luminescence, 20 h; actives 3.5% (n = 310,000);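 further: Gal4-VP16 expression switched on by copper sulfate through the metallothionein promoter; nearly all actives have a fitted effect of over 50% in size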
# ELG1 DNA repair: qHTS screen for small molecules that inhibit ELG1-dependent DNA repair in human embryonic kidney (HEK293T) cells expressing luciferase-tagged ELG1; HEK293T ELG1-luciferase reporter, luminescence, 16 h; DNA damage induced by 5-fluorouridine; Potency, µM (top dose mostly 46.1 µM), inactives show at the highest dose activity change, negative = inhibition, most hits filed as inhibitors; actives 2.3% (n = 330,000); AID 504467, 2011; further: nearly all actives have a fitted effect of over 55% in size
#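 Luminescence from the luciferase reporter, measured 30 min after ONE-Glo reagent at room temperature, was the read-out. Beforehand, 2,000 cells per well were exposed for 16 hr at 37 °C to 5-fluorouridine together with compound or vehicle.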
# TDP1 cell noCPT: qHTS for Inhibitors of human tyrosyl-DNA phosphodiesterase 1 (TDP1): qHTS in cells in absence of CPT; Potency, µM (highest dose often 46.2 µM), inactives show at the highest dose activity change, negative = growth inhibition, most hits filed as inhibitors; DT40 Tdp1-/- hTDP1 cells, no CPT, ATP luminescence, 48 h; AID 686978, 2013; actives 15% (n = 420,000); further: nearly all actives have a fitted effect of over 55% in size
#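 A cellular qHTS used chicken DT40 cells lacking endogenous Tdp1 but carrying stably transfected human TDP1. Compounds were applied without camptothecin, and cell growth kinetics were judged by ATP-dependent luminescence after ≥48 hr.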
# ELG1 FLuc counter: qHTS screen for small molecules that inhibit ELG1-dependent DNA repair: Hit Confirmation in Cell-Based Luciferin Assay; cell-free firefly luciferase luminescence counter-screen, ViewLux; shares compounds with ELG1 DNA repair; actives 3% (n = 350); Potency, µM (doses to about 46.1 µM), inactives show at the top dose activity change, negative = inhibition, usual class: inhibitors; AID 624247, 2012
# ELG1 Luc conf: HTS assay for small molecules that inhibit ELG1-dependent DNA repair in human embryonic kidney (HEK293T) cells expressing luciferase-tagged ELG1: Hit Confirmation; AID 624248, 2012; Potency, µM (titrated, usually from 46.1 µM), without a hit: at the top dose activity change, negative = inhibition, most hits filed as inhibitors; actives 68% (n = 670); HEK293T ELG1-luciferase levels, luminescence; cells co-treated with 5-fluorouridine; shares compounds with ELG1 DNA repair; further: nearly all actives have a fitted effect of over 55% in size
# ELG1 MMS Luc: confirmation of human ELG1 repair inhibitors, MMS stimulated; Potency, µM (titrated, usually from 46.1 µM), for the others: at the highest dose activity change, negative = inhibition, hits mostly inhibitors; shares compounds with ELG1 DNA repair; actives 53% (n = 670); HEK293T luciferase-tagged ELG1 level, MMS stimulated; further: nearly all actives have a fitted effect of over 60% in size
# ELG1 5FU viab: qHTS screen for small molecules that inhibit ELG1-dependent DNA repair: Hit Confirmation with 5FU Viability | Potency, µM (titrated, usually from 46.1 µM), inactives show at the top dose activity change, negative = viability loss, usual class: cytotoxic | cell viability with 5-FU, ELG1-dependent repair | AID 624250, 2012 | 670 tested, under 10 active | shares compounds with ELG1 DNA repair;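 further: ELG1-luc HEK293T cells cotreated with 5-fluorouridine at 10 µM final; viability measured 16 h after compound addition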
# ELG1 MMS viab: qHTS screen for small molecules that inhibit ELG1-dependent DNA repair: Hit Confirmation with MMS Viability; shares compounds with ELG1 DNA repair; Cell viability with MMS, ELG1-dependent DNA repair; Potency, µM (highest dose often 46.1 µM), inactives show at the highest dose activity change, negative = viability loss, usual class: cytotoxic; actives 33% (n = 670);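 further: ELG1-luc HEK293T cells co-treated with 10 µM MMS; viability read 16 h after compound addition; nearly all actives have a fitted effect of over 60% in size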
# ELG1 unstim viab: qHTS screen for small molecules that inhibit ELG1-dependent DNA repair: Hit Confirmation with Unstimulated Viability Assay; Potency, µM (series often up to 45.9 µM), for inactives: top-dose activity change, negative = loss of viability, usual class: cytotoxic; actives 8% (n = 900); shares compounds with ELG1 DNA repair; cell viability counter-screen, unstimulated, luminescence;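 further: compound exposure lasted 16 hours before reading; nearly all actives have a fitted effect of over 55% in size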
# FLuc biochem: qHTS screen for small molecules that inhibit ELG1-dependent DNA repair: Hit Confirmation in Biochemical Luciferin Assay; purified firefly luciferase, luminescence counter-screen; Potency, µM (doses to about 57.5 µM), inactives show at the top dose activity, negative = inhibition, actives largely listed as inhibitors; actives 10% (n = 350); shares compounds with ELG1 DNA repair
# * marks the source's active call; other numbers are inactive results; ? = inconclusive; nt = no result shown; [ ] = dose if it differs, or a comment. An excerpt weighted towards active compounds, which were near 15% of everything screened. The call rests on the fitted dose curve; in most records, active means well fitted curve in the direction sought with a large enough effect; inconclusive means small, poorly fitted or top-dose-only effect, or another doubt; inactive means no such curve, though single readings can be large; an effect the other way counts as inactive or inconclusive. On the % scale 0 is the no-effect control and ±100 the full control effect; potency means the concentration at half of the fitted maximal effect.
SMILES,TDP1 cell CPT,RORgamma inh,12-LOX inh,VP16 counter,ELG1 DNA repair,TDP1 cell noCPT,ELG1 Luc conf,ELG1 MMS Luc,ELG1 5FU viab,ELG1 MMS viab,ELG1 unstim viab,others
COC(=O)[C@@H]1[C@@H](CO)[C@@H]2Cn3c(ccc(Br)c3=O)[C@H]1N2S(=O)(=O)c1cn(C)cn1,nt,nt,-0.3%,nt,nt,nt,nt,nt,nt,nt,nt,
COC1C(O)C(C)O[C@H](OC2CC[C@@]3(C=O)C4CC[C@]5(C)C(C6=CC(=O)OC6)CC[C@@]5(O)C4CC[C@@H]3C2)C1O (stereo partly specified),0.651µM*,12.5%,nt,-2.0%,nt,0.366µM*,0.177µM*,0.0706µM*,0.25µM*,0.158µM*,0.0445µM*,ELG1 FLuc counter=?;FLuc biochem=?
CCCNC(=O)N1CC2CN(C(C)C)CC(C1)O2,nt,nt,27.3%,nt,nt,nt,nt,nt,nt,nt,nt,
CC1CN1P(=O)(Oc1ccc2ccccc2c1)N1CC1C (stereo unspecified),?,nt,-7.9%,nt,nt,?,nt,nt,nt,nt,nt,
CC1OC(O[C@@H]2C(O)CC(O[C@@H]3C(O)C[C@@H](OC4CC[C@]5(C)[C@H](CC[C@H]6[C@@H]5CC[C@]5(C)C(C7=CC(=O)OC7)C(O)C[C@@]65O)C4)OC3C)OC2C)CC(O)C1O (stereo partly specified),0.3%,2.24µM*,nt,-3.1%,nt,-14.0%,0.56µM*,0.315µM*,?,0.499µM*,0.199µM*,
CCOC(=O)c1ccc(NC(=O)c2nc[nH]c2C(=O)NCCNC(=O)c2[nH]cnc2C(=O)Nc2ccc(C(=O)OCC)cc2)cc1,2.91µM*,nt,-4.2%,nt,0.517µM*,3.66µM*,0.792µM*,1.41µM*,?,?,-21.2%,ELG1 FLuc counter=?;FLuc biochem=?
COc1ccc2c(c1)C1(CCN(C(=O)NCC(C)C)C1)C(=O)N2 (stereo unspecified),nt,nt,12.3%,nt,nt,nt,nt,nt,nt,nt,nt,

# Compound activity (PubChem BioAssay)
